ELG1 DNA repair – blocks ELG1-dependent DNA repair in HEK293T cells. Potency, µM (titrated, usually from 46.1 µM), for inactives: at the highest dose activity change, negative = inhibition, hits mostly inhibitors. actives 2.3% (n = 330,000). HEK293T ELG1-luciferase reporter, luminescence, 16 h; DNA damage induced by 5-fluorouridine. AID 504467; note: % is set by controls: 0 for no effect and ±100 for the full control effect; nearly all actives have a fitted effect of over 55% in size
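Overnight (16 hr) co-exposure of 2,000 cells/well to 5-fluorouridine and compound at 37 °C preceded detection. Luciferase was quantified via ONE-Glo luminescence; loss of signal denotes inhibition.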
SMN2 splice enh – increases expression of the SMN2 splice variant | HEK293 SMN2-luciferase splicing reporter, luminescence, 30-36 h | Potency, µM (titrated, usually from 46.1 µM), inactives show at the top dose activity change, positive = activation, usual class: activators | actives 2.8% (n = 210,000); note: % of control where 0% means no effect; nearly all actives have a fitted effect of over 55% in size
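HEK293 cells carry an SMN2 […]–luciferase reporter in which exon 7 inclusion puts luciferase in frame. Cells were plated 10-12 h before compound addition, then incubated 30-36 h at 37C. ONE-Glo luminescence was read; sodium butyrate at 4.5 mM final served as control.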
NPC1 promoter act – activators of NPC1 promoter; Huh7 NPC1 promoter luciferase reporter, 24 h; Potency, µM (top dose mostly 9.22 µM), inactives show at the top dose activation, usual class: activators; actives 2.4% (n = 320,000); note: % of control where 0% means no effect; nearly all actives have a fitted effect of over 60% in size
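Compounds in DMSO were transferred onto Huh7 NPC1-luciferase reporter cells pre-incubated 2 h; after 24 h at 37 °C, Amplite reagent was dispensed and luminescence recorded 10 min later.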
ELG1 genotox – induces genotoxicity in HEK293T cells with luciferase-tagged ELG1; HEK293T ELG1-luciferase reporter, luminescence, 16 h; Potency, µM (titrated, usually from 46 µM), without a hit: at the top dose activity change, positive = activation, usual class: activators; actives 1.3% (n = 330,000); note: % of control where 0% means no effect; nearly all actives have a fitted effect of over 60% in size
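ELG1-luciferase HEK293T cells, 2,000/well; compound pinned in; 16 hr, 37 °C, 5% CO2; ONE-Glo, 30 min RT; luminescence on CCD imager.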
Rab9 promoter act – activates the Rab9 promoter; Huh7 Rab9 promoter-luciferase reporter, luminescence, 24 h; Potency, µM (highest dose often 9.22 µM), for the others: at the highest dose activation, negative = inhibition, actives largely listed as activators; actives 2.8% (n = 320,000); AID 485297; note: % of control where 0% means no effect; nearly all actives have a fitted effect of over 60% in size
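Promoter activation is measured as luciferase luminescence in Huh7 cells stably transfected with a Rab9 promoter–luciferase construct, following 24 h compound exposure at 37 °C and 10 min reagent incubation at ambient temperature.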
FLuc modulator – firefly luciferase modulation, counter-screen for miR-21 project; actives 6.9% (n = 360,000); P08659; AID 588342; purified FLuc, Km substrates, luminescence inhibition; Potency, µM (titrated, usually from 57.5 µM), without a hit: at the highest dose activity change, negative = inhibition, most hits filed as inhibitors;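 note: plate controls were vehicle for no effect and reference inhibitor for full effect; nearly all actives have a fitted effect of over 55% in size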
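Purified P. pyralis luciferase, 10 nM final, with Km-level 10 uM D-luciferin and 10 uM ATP in 50 mM Tris acetate pH 7.5, 10 mM Mg acetate, 0.01% Tween-20, 0.05% BSA; 6-point qHTS titration about 60 µM downward; luminescence read.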
ELG1 FLuc counter – luciferase inhibition in cell-free luciferin readout for ELG1 hits | shares compounds with ELG1 DNA repair | cell-free firefly luciferase luminescence counter-screen, ViewLux | Potency, µM (highest dose often 46.1 µM), inactives show top-dose activity change, negative = inhibition, actives largely listed as inhibitors | actives 3% (n = 350) | AID 624247; note: % is set by controls: 0 for no effect and ±100 for the full control effect
ELG1 Luc conf – confirmation of human ELG1-dependent DNA repair inhibitors; shares compounds with ELG1 DNA repair; HEK293T ELG1-luciferase levels, luminescence; cells co-treated with 5-fluorouridine; actives 68% (n = 670); Potency, µM (highest dose often 46.1 µM), without a hit: at the highest dose activity change, negative = inhibition, hits mostly inhibitors; note: % is set by controls: 0 for no effect and ±100 for the full control effect; nearly all actives have a fitted effect of over 55% in size
Target sequence (Q96QE3 whole entry, looked up): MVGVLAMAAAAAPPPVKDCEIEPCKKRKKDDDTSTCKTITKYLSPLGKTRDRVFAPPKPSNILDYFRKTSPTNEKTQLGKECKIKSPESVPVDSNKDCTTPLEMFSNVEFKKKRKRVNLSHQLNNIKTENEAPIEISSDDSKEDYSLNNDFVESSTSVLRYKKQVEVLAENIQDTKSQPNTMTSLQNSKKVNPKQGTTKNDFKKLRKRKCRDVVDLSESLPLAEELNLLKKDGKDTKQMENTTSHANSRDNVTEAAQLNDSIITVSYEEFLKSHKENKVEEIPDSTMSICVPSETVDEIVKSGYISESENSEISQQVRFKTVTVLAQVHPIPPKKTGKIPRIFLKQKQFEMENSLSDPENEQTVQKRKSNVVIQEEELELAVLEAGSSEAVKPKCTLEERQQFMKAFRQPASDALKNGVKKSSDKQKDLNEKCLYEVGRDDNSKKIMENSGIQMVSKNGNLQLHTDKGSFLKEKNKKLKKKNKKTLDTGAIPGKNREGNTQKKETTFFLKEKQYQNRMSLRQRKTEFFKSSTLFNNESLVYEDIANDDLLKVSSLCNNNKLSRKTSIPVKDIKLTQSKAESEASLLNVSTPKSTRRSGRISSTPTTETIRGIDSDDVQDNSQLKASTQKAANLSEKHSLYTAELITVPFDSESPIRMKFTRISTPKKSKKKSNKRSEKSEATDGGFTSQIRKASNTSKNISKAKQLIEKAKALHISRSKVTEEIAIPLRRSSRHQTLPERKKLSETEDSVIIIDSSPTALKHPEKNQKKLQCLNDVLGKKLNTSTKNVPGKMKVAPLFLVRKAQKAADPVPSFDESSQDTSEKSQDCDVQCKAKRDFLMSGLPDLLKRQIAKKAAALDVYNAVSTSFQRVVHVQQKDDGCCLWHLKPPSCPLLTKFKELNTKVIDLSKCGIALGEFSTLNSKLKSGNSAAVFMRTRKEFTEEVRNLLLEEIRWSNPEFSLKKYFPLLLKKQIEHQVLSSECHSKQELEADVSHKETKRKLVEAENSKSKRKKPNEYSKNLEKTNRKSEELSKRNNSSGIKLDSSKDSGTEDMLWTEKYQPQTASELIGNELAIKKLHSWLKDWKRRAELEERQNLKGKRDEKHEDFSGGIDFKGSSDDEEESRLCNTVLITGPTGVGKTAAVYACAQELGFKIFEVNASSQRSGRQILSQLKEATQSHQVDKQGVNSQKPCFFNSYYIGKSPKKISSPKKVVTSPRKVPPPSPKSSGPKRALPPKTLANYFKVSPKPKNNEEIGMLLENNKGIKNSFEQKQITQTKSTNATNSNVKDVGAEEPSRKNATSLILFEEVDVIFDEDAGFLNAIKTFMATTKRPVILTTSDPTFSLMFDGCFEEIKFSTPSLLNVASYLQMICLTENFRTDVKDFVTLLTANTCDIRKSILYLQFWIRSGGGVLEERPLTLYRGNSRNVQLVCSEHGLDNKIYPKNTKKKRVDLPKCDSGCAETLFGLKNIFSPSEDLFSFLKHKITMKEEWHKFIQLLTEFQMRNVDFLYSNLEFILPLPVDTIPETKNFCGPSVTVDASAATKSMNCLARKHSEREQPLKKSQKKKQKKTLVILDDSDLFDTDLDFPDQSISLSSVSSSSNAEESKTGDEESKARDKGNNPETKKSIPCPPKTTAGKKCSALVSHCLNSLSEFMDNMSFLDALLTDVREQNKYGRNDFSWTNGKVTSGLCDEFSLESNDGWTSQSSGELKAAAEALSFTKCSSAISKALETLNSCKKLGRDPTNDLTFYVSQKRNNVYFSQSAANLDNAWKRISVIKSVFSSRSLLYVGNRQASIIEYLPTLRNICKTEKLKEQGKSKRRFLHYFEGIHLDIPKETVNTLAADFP
ELG1-Luc MMS – confirmation of human ELG1 repair inhibitors, MMS stimulated; HEK293T luciferase-tagged ELG1 level, MMS stimulated; AID 624249; actives 53% (n = 670); shares compounds with ELG1 DNA repair; Potency, µM (highest dose often 46.1 µM), without a hit: at the highest dose activity change, negative = inhibition, hits mostly inhibitors; note: % is set by controls: 0 for no effect and ±100 for the full control effect; nearly all actives have a fitted effect of over 60% in size
ELG1 5-FU – confirmation of ELG1 repair inhibitors: viability with 5FU; shares compounds with ELG1 DNA repair; cell viability with 5-FU, ELG1-dependent repair; Potency, µM (doses to about 46.1 µM), for the others: top-dose activity change, negative = viability loss, actives largely listed as cytotoxic; 670 tested, under 10 active;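 note: ELG1-luc HEK293T cells cotreated with 5-fluorouridine at 10 µM final; viability measured 16 h after compound addition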
ELG1 MMS viab – confirmation of ELG1 repair inhibitors: viability with MMS; shares compounds with ELG1 DNA repair; Cell viability with MMS, ELG1-dependent DNA repair; Potency, µM (doses to about 46.1 µM), inactives show at the top dose activity change, negative = viability loss, usual class: cytotoxic; actives 33% (n = 670);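 note: ELG1-luc HEK293T cells co-treated with 10 µM MMS; viability read 16 h after compound addition; % is set by controls: 0 for no effect and ±100 for the full control effect; nearly all actives have a fitted effect of over 60% in size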
Cell viab unstim – affects unstimulated cell viability, ELG1 hit counter-screen; shares compounds with ELG1 DNA repair; actives 8% (n = 900); cell viability counter-screen, unstimulated, luminescence; Potency, µM (top dose mostly 45.9 µM), for the others: top-dose activity change, negative = loss of viability, actives largely listed as cytotoxic; AID 624252;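 note: compound exposure lasted 16 hours before reading; % is set by controls: 0 for no effect and ±100 for the full control effect; nearly all actives have a fitted effect of over 55% in size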
FLuc biochem – inhibits purified firefly luciferase, counter-screen for ELG1 hits | actives 10% (n = 350) | shares compounds with ELG1 DNA repair | AID 624253 | purified firefly luciferase, luminescence counter-screen | Potency, µM (series often up to 57.5 µM), for the others: at the highest dose activity, negative = inhibition, hits mostly inhibitors; note: % is set by controls: 0 for no effect and ±100 for the full control effect
* = called active by the depositor; ? = inconclusive; . = no result shown. Most compounds without a hit are left out; they make up all but 9.2% or so of the library. Calls come from the whole dose curve; as a rule, active = well fitted curve in the direction sought with a large enough effect; inconclusive = small, poorly fitted or top-dose-only effect, or another doubt; inactive = no such curve, though single readings can be large; an effect the other way counts as inactive or inconclusive. Potency is the fitted concentration of half-maximal effect.

SMILES	ELG1 DNA repair	SMN2 splice enh	NPC1 promoter act	ELG1 genotox	Rab9 promoter act	FLuc modulator	ELG1 FLuc counter	ELG1 Luc conf	ELG1-Luc MMS	ELG1 5-FU	ELG1 MMS viab	Cell viab unstim	FLuc biochem
Cc1nn(-c2cccc(C(F)(F)F)c2)c(=O)c2noc(C)c12	-14%	.	-3%	1%	-1%	-1%	.	.	.	.	.	.	.
CC1(C)CC(=O)C2=C(C1)N(CC1CCCO1)C(=O)C2(NC(=O)c1cccnc1)C(F)(F)F (configuration not stated)	9%	13%	0%	9%	9%	10%	.	.	.	.	.	.	.
CC(=O)Nc1ccc(NC(=O)C(C)OC(=O)/C=C/c2cn(-c3ccccc3)nc2-c2cccnc2)cc1 (configuration not stated)	1.6µM*	-29%	-4%	-7%	-9%	-1%	.	0.79µM*	25µM*	?	25µM*	?	.
COc1ccc(CNC(=O)CCn2c(=O)c3cccn3c3ccc(F)cc32)cc1OC	.	.	.	.	.	3%	.	.	.	.	.	.	.
CC(=O)c1cn(CC(=O)Nc2ccc(C)c(C)c2)c2ccccc12	2.1µM*	-38%	-12%	-5%	-12%	1%	.	-10%	?	-4%	?	-4%	.

Screening data from PubChem BioAssay.
